Hit rate of the full screen: of about 190,000 compounds, about 2,000 (1.1%) were called active. This is one part of a sample in which actives are shown more often than they occur. Values without a mark were called inactive.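 How the source made its calls: active means activation above a set limit, based on mean plus 3 SD of controls (cut at about 140% in these data); inconclusive means one replicate above the limit, the other below; inactive means the rest.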

The nature of the assay: APP 5'UTR reporter signal increase – luciferase, SH-SY5Y cells, primary screen (AID 1276). To be noted: SH-SY5Y APP 5'UTR luciferase reporter, luminescence; at 2 µM; hits give high values; zero percent = DMSO vehicle wells. On the technique in general: Reporter assays use an easily measured gene product as a stand-in for the process of interest.
As to `Cc1cc(Br)ccc1NC(=O)C1CCCO1` (centres undefined), the activation was -29.7%.
The figure for `Cc1cnc(C(=O)N2CCCC(C(=O)c3ccc(C(F)(F)F)cc3)C2)cn1` (centres undefined) is 23%; for `COc1ccc(S(=O)(=O)N(C)C)cc1NC(=O)CSc1ncccn1` it is -3.15%.
As for `CCN(C(=O)Cc1nc(N)n[nH]1)C1(C(=O)Nc2ccccc2)CCCCC1`, the activation is -3.52%.
For the compound `c1ccc(-c2[nH]ncc2-c2nc3ccccc3[nH]2)cc1`, the activation was -1.2%.
The figure for `Cc1cc(C)c2nc(NC(=O)c3ccc4c(c3)OCO4)sc2c1` is -8.57%; for `O=C(c1cccc(S(=O)(=O)N2CCCC2)c1)N(Cc1ccco1)C1CCS(=O)(=O)C1` (centres undefined) it is 11.1%.
The result for `CC(C)CC(=O)NC(=S)NCc1ccccc1` reads 9.6%; that for `O=C(Cc1ccc(F)cc1)N/N=C/c1ccc2c(c1)OCO2`, 42.8%.
The result for `COc1ccccc1NC(=O)C1=C(C)NC(=O)NC1c1ccc(C)s1` (centres undefined) reads 12.8%; that for `O=C(Nc1ccc(N2CCN(C(=O)C3CC3)CC2)cc1)c1cccs1`, -0.31%.
With `O=C(/C=C\c1cn(-c2ccccc2)nc1-c1cccs1)N1CCOCC1`, the activation was -5.12%.
The result for `COc1c(Cl)cc(C(=O)Nc2ccc(Cl)cn2)cc1Cl` reads 34.7%; that for `O=C(COC(=O)CNS(=O)(=O)c1ccccc1)NC12CC3CC(CC(C3)C1)C2`, 0.34%.
Consider `COc1ccc(NC(=S)N2N=CCC2c2ccccc2)cc1` (centres undefined), for which the activation is 180% (active).
The figure for `O=C(NNC(=S)NCc1ccco1)C(c1ccccc1)c1ccccc1` is 19.5%.
Take `O=C(c1cnn2ccccc12)N1CCc2ccccc21`: the activation was 145% (active).
The figure for `COc1cccc(/C=C/c2ccc3ccccc3n2)c1OC(C)=O` is 131%; for `Cc1ccc(NC(=O)CSc2nc(CSc3ccc(C)cc3)cc(=O)[nH]2)cc1` it is 7.62%; for `COCCNc1nc(N)c([N+](=O)[O-])c(NCCO)n1` it is -12.7%.
The result for `O=[N+]([O-])c1cc(Br)c(O)c(/C=N/Nc2nc3ccccc3s2)c1` reads 12.5%; that for `O=c1[nH]c2ccccc2s1`, -19.6%.
On to `Cc1ccc(OCC(=O)Nc2ccc(S(=O)(=O)Nc3ccccn3)cc2)cc1`, for which the activation is 0.31%.
The result for `Cc1cccc(-n2c(O)c(C=Nc3ccccc3N)c(=O)[nH]c2=O)c1` reads 148% (active); that for `CCN(CC)CCNC(=O)c1sc2ncn(CC(=O)Nc3ccc(C)c(Cl)c3)c(=O)c2c1C`, 11.4%; that for `CC1(C)CC(=O)C=C(N2CCOCC2)C1`, 6.79%.
The result for `COc1ccc(-c2cn3ccsc3n2)cc1` reads 135% (active); that for `CC(=O)NCCc1nc2cc(NC(=O)c3ccccc3)ccc2n1C`, 55.4%.
The figure for `O=C(Nc1cccn(Cc2ccccc2Cl)c1=O)NC1CCCCC1` is 19.9%; for `NNC(=O)c1cnn(-c2ccccc2)c1C(F)(F)F` it is 15.9%.
In the case of `COc1ccc2nc(Nc3nc(-c4cc5ccccc5oc4=O)cs3)sc2c1`, the activation was 33%.
The result for `O=C(Nc1ccc2c(c1)OCCO2)C1CCCN(c2ncccn2)C1` (centres undefined) reads 159% (active); that for `Brc1ccc(C2CC(c3ccccc3)=Nc3ccccc3N2)cc1` (centres undefined), 176% (active).
The figure for `CCC(C)NC(=O)Cn1nc(C(F)(F)F)c2c1CCC2` (centres undefined) is -3.33%.
Regarding `COC(=O)c1c(NC(C)=O)sc(C(=O)Nc2ccccc2OC)c1C`, the activation was 2.59%.
The result for `Cc1nn2cc(-c3ccc(Cl)cc3)cnc2c1Br` reads 208% (active); that for `CCOc1ccc2nc(NCCNS(=O)(=O)c3ccccc3)c(C#N)cc2c1`, 6.65%.
Regarding `COc1ccc(C2=NOC(COC(=O)c3ccc4ccccc4n3)C2)cc1` (centres undefined), the activation is 16.6%.
Turning to `COCc1nnc(NC(=O)c2ccc3c(c2)OCO3)s1`, the activation is 61.2%.
With `O=C1CC(c2ccccc2)=NN1c1ccc([N+](=O)[O-])cc1`, the activation was -12.9%.
The result for `CCCC(=O)Nc1cccc(-c2cn3ccsc3n2)c1` reads 20.7%; that for `CC(=O)c1ccc(-c2nnc(CCC(=O)N(C)Cc3cnc4ccccn34)o2)s1`, -5.43%; that for `CCCCc1nnc(NC(=O)CSc2nc(N)cc(=O)[nH]2)s1`, -0.9%.
The figure for `O=C(NNS(=O)(=O)c1ccc(F)cc1)c1cnccn1` is 3.72%; for `CN(C(=O)CSc1nncc2ccccc12)C1CCCCC1` it is 56.8%; for `CN1CCN(CCC(=O)N/N=C/C=C2\N(C)c3ccccc3C2(C)C)CC1` it is 8.29%.
The result for `Clc1ccc(Nc2nc(-c3cccs3)cs2)nc1` reads 135% (active).
Regarding `COc1ccc(-c2csc(Cc3nc(O)cs3)n2)cc1`, the activation was 157% (active).
The result for `CCCCSc1nnc(-c2ccc(C)cc2)o1` reads 115%; that for `c1ccc(C2=Nc3cccc4cccc(c34)N2)cc1`, -8.18%; that for `COc1nc(N(C)C)nc(N2CC(=O)N(CCNS(=O)(=O)c3ccc(C)cc3)C2=N)n1`, -1.55%.
The figure for `Cc1ccc(NC(=O)Nc2ccc3oc(C)nc3c2)cc1` is 145% (active); for `COc1cccc(N(Cc2nnc3n2CCCCC3)C(=O)Nc2ccccc2F)c1` it is 3.63%; for `COC(=O)CSc1nc(C)c2ccc(OC)cc2n1` it is 0.88%.
For `O=C(NCCC1=CCCCC1)c1ccc(Cl)c([N+](=O)[O-])c1`, the activation is 8.77%.
The result for `NC1=NN(c2cccc(C(=O)O)c2)C(=O)C1` reads 135% (active); that for `O=C(NCCOc1ccccc1)c1ccccc1`, 123%; that for `Cc1ccc(C(=O)Nc2cccc3ncccc23)cc1[N+](=O)[O-]`, -2.5%.
The figure for `Cc1ccc(-c2nc3ccccc3[nH]2)cc1NC(=O)c1sc2ccccc2c1Cl` is -3.21%; for `O=C(CN1C(=O)c2cccc3cccc1c23)Nc1ccccc1` it is -9.88%.
The figure for `O=C(O)CSCc1nc2ccccc2s1` is -3.48%; for `C=CCN(C(=O)Nc1ccc2oc(C)nc2c1)c1ccccc1` it is 11.6%.
With `Cc1cccc(NC(=O)/C=C/c2ccc3c(c2)OCO3)n1`, the activation is 118%.
The figure for `Clc1ncn(CCOc2ccccc2)c1Cl` is -15.2%; for `C/C(=N\Nc1nc(Nc2ccccc2)nc(N2CCOCC2)n1)c1cccs1` it is -7.91%.
The result for `Cc1cc([N+](=O)[O-])ccc1NC1CCCC1` reads -0.84%; that for `Cc1c(C2=CCN(S(=O)(=O)c3ccc(Cl)cc3)CC2)c2ccccc2n1C`, -2.27%.
The figure for `Cc1cc(C)c(NC(=O)c2oc3ccccc3c2COc2ccccc2)c(C)c1` is -0.13%; for `CC(C)CC(=O)N/C(N)=N/c1nc2ccccc2s1` it is 203% (active).
Regarding `O=S(=O)(NCC1CCCO1)c1cnc(Cl)c(Cl)c1` (centres undefined), the activation was 1.68%.
Regarding `COC(=O)c1sccc1NC(=O)c1csc2c1CCCC2`, the activation is -8.07%.
The result for `Cc1ccnc(Nc2nc3ccccc3s2)n1` reads 127%; that for `O=C(Cc1ccccc1)NNC(=O)C1CCN(c2ncccn2)CC1`, 18.4%; that for `O=C(CC1SCCNC1=O)Nc1ccc(Cl)c(Cl)c1` (centres undefined), -7.34%.
The result for `COc1ccc(-c2csc(Nc3ccc(O)cc3)n2)cc1` reads 120%.
The figure for `CCN(CC)CCOC(=O)c1ccc(NC(=O)CNC(=O)c2ccccc2)cc1` is 18.8%; for `O=C(c1cnn(-c2ccc(Cl)cc2)c1)c1ccccc1O` it is 177% (active).
With `O=C(CSc1nnc(SCc2ccc(Cl)cc2)s1)N/N=C/c1ccccc1Cl`, the activation is -2.73%.
The figure for `Cc1cccc(/C(N)=N/OC(=O)c2ccccc2Cl)c1` is 206% (active); for `OCC1(CCOc2ccccc2)CCN(Cc2cn[nH]c2-c2ccccc2)CC1` it is 7.79%; for `O=[N+]([O-])c1ccccc1N/N=C1\CCc2ccccc21` it is 120%.
Take `CN1CCCC(OC(=O)COc2ccc(Br)cc2)C1` (centres undefined): the activation was 3.06%.
The figure for `OCC1(Cc2ccccc2)CCN(Cc2cc3ccccc3o2)CC1` is -8.13%.
Turning to `Cc1ccccc1Nc1nc(N)nc(CSc2ccccc2)n1`, the activation is 159% (active).
Turning to `COc1ccc2nc(SCc3ccccc3)nc(C)c2c1`, the activation is 170% (active).
The result for `CCN(CC(=O)Nc1ccc(Cl)c(S(=O)(=O)N(C)C)c1)Cc1nc2ccccc2c(=O)[nH]1` reads -2.77%.
For the compound `CCC(=O)NC(=Nc1nc2ccccc2s1)NC(=O)CC`, the activation was 147% (active).
The result for `COc1ccc(C(=O)/C=C/Nc2ccccn2)cc1` reads 134%.
The result for `CCC1(C(=O)c2ccccc2)C(c2cccc([N+](=O)[O-])c2)C1(C(=O)OC)C(=O)OC` (centres undefined) reads -17.3%.
The figure for `Cc1ccc(-c2cn3cc([N+](=O)[O-])ccc3n2)cc1` is 120%; for `CCc1nc2ccccc2c(C(=O)OC2CCCCC2=O)c1C` (centres undefined) it is 2.83%; for `COc1ccc(C(=O)NC2CCN(C(=S)Nc3ccccc3)CC2)cc1` it is -16.7%.
As to `Nc1nc(-c2sc3nc4c(cc3c2N)CCCC4)nc(N2CCOCC2)n1`, the activation was 45.3%.
As for `Cc1ccc(NC(=S)N2CCN(c3ncccn3)CC2)cc1C`, the activation is 2.51%.
Take `O=C(CSc1ccc([N+](=O)[O-])cn1)Nc1ccc(N2CCOCC2)c(Cl)c1`: the activation is -13%.
The result for `O=C(Cc1ccc(-c2ccccc2)cc1)NC(c1ccccc1)c1ccccc1` reads 12.7%.
The figure for `O=C(C1CCCO1)N(c1ccc(F)cc1)C1C=CS(=O)(=O)C1` (centres undefined) is 5.93%.
The result for `Cc1cccc(NC(=O)c2nnn(-c3cccc(C(F)(F)F)c3)c2N)c1` reads 27.1%.
For `COc1ccc(-n2nnnc2SCC(=O)Nc2ccccc2)cc1`, the activation is 6.08%.

The values above are taken from PubChem BioAssay AID1276 (Columbia University Molecular Screening Center, 2008).
